# ± gives the standard deviation.
# T1: HaloTag-ATRX ADD domain (163-292)
# T1 chain: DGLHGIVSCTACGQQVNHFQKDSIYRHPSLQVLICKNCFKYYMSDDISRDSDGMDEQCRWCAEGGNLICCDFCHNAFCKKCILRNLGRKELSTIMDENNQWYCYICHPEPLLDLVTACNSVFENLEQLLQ
# Assays:
# Test in all cases: peptide microarray binding signal (635 nm), min-max normalized on array (fraction of array maximum); higher = stronger binding
# Details in all cases: peptide region: H3 5-17
# [1] = target: T1, HaloTag-ATRX ADD domain (163-292)
# Method in brief: (§1)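 An Axon GenePix 4000B scanned the arrays at 635 nm for signal and at 532 nm to catch misprints. Those arrays held histone 13-mer peptide–cellulose conjugates printed in triplicate on nitrocellulose with a Cy3 tracer, blocked overnight at 4°C and probed for 1 h at 4°C with biotin-labelled HaloTag reader fusions (10 nM to 1 μM) plus streptavidin-Alexa Fluor 647 or with rabbit histone antibodies (1:10,000 to 1:2,000) plus anti-rabbit Alexa 647. Each binding signal is a triplicate-spot mean intensity, scaled min-max within its library.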
# [2] = target: HaloTag-ING2 PHD (mouse Ing2 200-280)
# Method in brief: as §1
# [3] = target: anti-H3K4me3 antibody ab8580
# Method in brief: as §1
# [4] = target: anti-H3K9me3 antibody ab8898
# Method in brief: as §1
# [5] = peptide modifications: H3K9me3 H3S10ph, binder concentration: 1:2,000 dilution
# [6] = peptide modifications: H3K9me3 H3S10ph, binder concentration: 1:10,000 dilution
# [7] = peptide modifications: H3K14ac, binder concentration: 1:2,000 dilution
# [8] = peptide modifications: H3K14ac, binder concentration: 1:10,000 dilution
# [9] = peptide modifications: H3R8cit H3K9ac, binder concentration: 1:2,000 dilution
# [10] = peptide modifications: H3R8cit H3K9ac, binder concentration: 1:10,000 dilution
# [11] = peptide modifications: H3R8cit H3S10ph, binder concentration: 1:2,000 dilution
# [12] = peptide modifications: H3R8cit H3S10ph, binder concentration: 1:10,000 dilution
# [13] = peptide modifications: H3R8cit H3K9me1, binder concentration: 1:2,000 dilution
# [14] = peptide modifications: H3R8cit H3K9me1, binder concentration: 1:10,000 dilution
# [15] = peptide modifications: H3R8cit H3K9me3, binder concentration: 1:2,000 dilution
# [16] = peptide modifications: H3R8cit H3K9me3, binder concentration: 1:10,000 dilution
# [17] = peptide modifications: H3K14me3, binder concentration: 1:2,000 dilution
# [18] = peptide modifications: H3K14me3, binder concentration: 1:10,000 dilution
# [19] = peptide modifications: H3K14me1, binder concentration: 1:2,000 dilution
# [20] = peptide modifications: H3K14me1, binder concentration: 1:10,000 dilution
# [21] = peptide modifications: H3K9me3 H3K14me3, binder concentration: 1:2,000 dilution
# [22] = peptide modifications: H3K9me3 H3K14me3, binder concentration: 1:10,000 dilution
# [23] = peptide modifications: H3R8me1 H3K9ac, binder concentration: 1:2,000 dilution
# [24] = peptide modifications: H3R8me1 H3K9ac, binder concentration: 1:10,000 dilution
binder,measurement,setting,value
QTARKSTGGKAPR [H3 5-17 Q T A R Kme3 Sph T G G K A P R],peptide microarray binding signal,"[1]; peptide modifications: H3K9me3 H3S10ph, binder concentration: 50 nM",0.005862 ± 5.4e-05
same,peptide microarray binding signal,"[1]; peptide modifications: H3K9me3 H3S10ph, binder concentration: 500 nM",0.0171 ± 0.00064
same,peptide microarray binding signal,"[2]; peptide modifications: H3K9me3 H3S10ph, binder concentration: 10 nM",0.00358 ± 0.00073
same,peptide microarray binding signal,"[2]; peptide modifications: H3K9me3 H3S10ph, binder concentration: 100 nM",0.0227 ± 0.0053
same,peptide microarray binding signal,[3]; [5],0.00466 ± 0.0006
same,peptide microarray binding signal,[3]; [6],0.00913 ± 0.0042
same,peptide microarray binding signal,[4]; [5],0.362 ± 0.11
same,peptide microarray binding signal,[4]; [6],0.273 ± 0.078
QTARKSTGGKAPR [H3 5-17 Q T A R K S T G G Kac A P R],peptide microarray binding signal,"[1]; peptide modifications: H3K14ac, binder concentration: 50 nM",0.01348 ± 6.3e-05
same,peptide microarray binding signal,"[1]; peptide modifications: H3K14ac, binder concentration: 500 nM",0.0307 ± 0.0021
same,peptide microarray binding signal,"[2]; peptide modifications: H3K14ac, binder concentration: 10 nM",0.0491 ± 0.007
same,peptide microarray binding signal,"[2]; peptide modifications: H3K14ac, binder concentration: 100 nM",0.0789 ± 0.0089
same,peptide microarray binding signal,[3]; [7],0.0163 ± 0.0012
same,peptide microarray binding signal,[3]; [8],0.0226 ± 0.0018
same,peptide microarray binding signal,[4]; [7],0.0103 ± 0.00042
same,peptide microarray binding signal,[4]; [8],0.00657 ± 0.0006
QTARKSTGGKAPR [H3 5-17 Q T A Rcit Kac S T G G K A P R],peptide microarray binding signal,"[1]; peptide modifications: H3R8cit H3K9ac, binder concentration: 50 nM",0.0106 ± 0.00074
same,peptide microarray binding signal,"[1]; peptide modifications: H3R8cit H3K9ac, binder concentration: 500 nM",0.0249 ± 0.0053
same,peptide microarray binding signal,"[2]; peptide modifications: H3R8cit H3K9ac, binder concentration: 10 nM",0.0426 ± 0.0074
same,peptide microarray binding signal,"[2]; peptide modifications: H3R8cit H3K9ac, binder concentration: 100 nM",0.0673 ± 0.0053
same,peptide microarray binding signal,[3]; [9],0.0133 ± 0.0056
same,peptide microarray binding signal,[3]; [10],0.0146 ± 0.0065
same,peptide microarray binding signal,[4]; [9],0.0143 ± 0.0052
same,peptide microarray binding signal,[4]; [10],0.0112 ± 0.00045
QTARKSTGGKAPR [H3 5-17 Q T A Rcit K Sph T G G K A P R],peptide microarray binding signal,"[1]; peptide modifications: H3R8cit H3S10ph, binder concentration: 50 nM",0.00417 ± 0.00041
same,peptide microarray binding signal,"[1]; peptide modifications: H3R8cit H3S10ph, binder concentration: 500 nM",0.0107 ± 0.0011
same,peptide microarray binding signal,"[2]; peptide modifications: H3R8cit H3S10ph, binder concentration: 10 nM",0.00949 ± 0.0015
same,peptide microarray binding signal,"[2]; peptide modifications: H3R8cit H3S10ph, binder concentration: 100 nM",0.0187 ± 0.0059
same,peptide microarray binding signal,[3]; [11],0.00211 ± 0.00036
same,peptide microarray binding signal,[3]; [12],0.00194 ± 0.00019
same,peptide microarray binding signal,[4]; [11],0.00183 ± 0.00048
same,peptide microarray binding signal,[4]; [12],0.00133 ± 7.9e-05
QTARKSTGGKAPR [H3 5-17 Q T A Rcit Kme S T G G K A P R],peptide microarray binding signal,"[1]; peptide modifications: H3R8cit H3K9me1, binder concentration: 50 nM",0.00686 ± 0.00018
same,peptide microarray binding signal,"[1]; peptide modifications: H3R8cit H3K9me1, binder concentration: 500 nM",0.0113 ± 0.00044
same,peptide microarray binding signal,"[2]; peptide modifications: H3R8cit H3K9me1, binder concentration: 10 nM",0.0186 ± 0.0018
same,peptide microarray binding signal,"[2]; peptide modifications: H3R8cit H3K9me1, binder concentration: 100 nM",0.0317 ± 0.0022
same,peptide microarray binding signal,[3]; [13],0.00427 ± 0.00041
same,peptide microarray binding signal,[3]; [14],0.00394 ± 6.2e-05
same,peptide microarray binding signal,[4]; [13],0.00462 ± 0.00021
same,peptide microarray binding signal,[4]; [14],0.00311 ± 7e-05
QTARKSTGGKAPR [H3 5-17 Q T A Rcit Kme3 S T G G K A P R],peptide microarray binding signal,"[1]; peptide modifications: H3R8cit H3K9me3, binder concentration: 50 nM",0.0148 ± 0.00057
same,peptide microarray binding signal,"[1]; peptide modifications: H3R8cit H3K9me3, binder concentration: 500 nM",0.036 ± 0.002
same,peptide microarray binding signal,"[2]; peptide modifications: H3R8cit H3K9me3, binder concentration: 10 nM",0.0937 ± 0.0048
same,peptide microarray binding signal,"[2]; peptide modifications: H3R8cit H3K9me3, binder concentration: 100 nM",0.102 ± 0.013
same,peptide microarray binding signal,[3]; [15],0.453 ± 0.025
same,peptide microarray binding signal,[3]; [16],0.334 ± 0.09
same,peptide microarray binding signal,[4]; [15],1 ± 0.068
same,peptide microarray binding signal,[4]; [16],0.952 ± 0.059
QTARKSTGGKAPR [H3 5-17 Q T A R K S T G G Kme3 A P R],peptide microarray binding signal,"[1]; peptide modifications: H3K14me3, binder concentration: 50 nM",0.00931 ± 0.00042
same,peptide microarray binding signal,"[1]; peptide modifications: H3K14me3, binder concentration: 500 nM",0.0186 ± 0.0016
same,peptide microarray binding signal,"[2]; peptide modifications: H3K14me3, binder concentration: 10 nM",0.0256 ± 0.00028
same,peptide microarray binding signal,"[2]; peptide modifications: H3K14me3, binder concentration: 100 nM",0.0377 ± 0.0028
same,peptide microarray binding signal,[3]; [17],0.0987 ± 0.029
same,peptide microarray binding signal,[3]; [18],0.0663 ± 0.0053
same,peptide microarray binding signal,[4]; [17],0.0574 ± 0.00077
same,peptide microarray binding signal,[4]; [18],0.0328 ± 0.0018
QTARKSTGGKAPR [H3 5-17 Q T A R K S T G G Kme A P R],peptide microarray binding signal,"[1]; peptide modifications: H3K14me1, binder concentration: 50 nM",0.0197 ± 0.00048
same,peptide microarray binding signal,"[1]; peptide modifications: H3K14me1, binder concentration: 500 nM",0.047 ± 0.0024
same,peptide microarray binding signal,"[2]; peptide modifications: H3K14me1, binder concentration: 10 nM",0.0957 ± 0.02
same,peptide microarray binding signal,"[2]; peptide modifications: H3K14me1, binder concentration: 100 nM",0.0987 ± 0.016
same,peptide microarray binding signal,[3]; [19],0.0306 ± 0.0089
same,peptide microarray binding signal,[3]; [20],0.0289 ± 0.0032
same,peptide microarray binding signal,[4]; [19],0.0125 ± 0.0013
same,peptide microarray binding signal,[4]; [20],0.0104 ± 0.0012
QTARKSTGGKAPR [H3 5-17 Q T A R Kme3 S T G G Kme3 A P R],peptide microarray binding signal,"[1]; peptide modifications: H3K9me3 H3K14me3, binder concentration: 50 nM",0.00721 ± 0.00063
same,peptide microarray binding signal,"[1]; peptide modifications: H3K9me3 H3K14me3, binder concentration: 500 nM",0.00614 ± 0.00023
same,peptide microarray binding signal,"[2]; peptide modifications: H3K9me3 H3K14me3, binder concentration: 10 nM",0.00549 ± 0.00022
same,peptide microarray binding signal,"[2]; peptide modifications: H3K9me3 H3K14me3, binder concentration: 100 nM",0.00609 ± 0.00036
same,peptide microarray binding signal,[3]; [21],0.0344 ± 0.0088
same,peptide microarray binding signal,[3]; [22],0.0374 ± 0.015
same,peptide microarray binding signal,[4]; [21],0.241 ± 0.054
same,peptide microarray binding signal,[4]; [22],0.261 ± 0.13
QTARKSTGGKAPR [H3 5-17 Q T A Rme Kac S T G G K A P R],peptide microarray binding signal,"[1]; peptide modifications: H3R8me1 H3K9ac, binder concentration: 50 nM",0.0137 ± 0.00035
same,peptide microarray binding signal,"[1]; peptide modifications: H3R8me1 H3K9ac, binder concentration: 500 nM",0.0307 ± 0.0019
same,peptide microarray binding signal,"[2]; peptide modifications: H3R8me1 H3K9ac, binder concentration: 10 nM",0.0479 ± 0.004
same,peptide microarray binding signal,"[2]; peptide modifications: H3R8me1 H3K9ac, binder concentration: 100 nM",0.0783 ± 0.0015
same,peptide microarray binding signal,[3]; [23],0.0231 ± 0.0043
same,peptide microarray binding signal,[3]; [24],0.0272 ± 0.0053
same,peptide microarray binding signal,[4]; [23],0.0277 ± 0.0029
same,peptide microarray binding signal,[4]; [24],0.0205 ± 0.00081

# Reference: the supplement of paper PMC4022240
